The source of these data is the antibiotic and cytotoxicity screens of Wong et al. (2023).

In all, about 39,000 compounds went through this assay and about 1,500 (3.8%) were called active. The entries come from a sample that favours actives as a whole.

The test concerns HSkMC (human skeletal muscle cells). Description: cytotoxicity call (relative viability < 0.9). Particulars: 10 µM.
`C[C@@H]1CN([C@@H](C)CO)C(=O)Cc2cc(NC(=O)CCC(F)(F)F)ccc2O[C@@H]1CN(C)S(=O)(=O)c1ccccc1`: the cytotoxicity call is “inactive”. Regarding `O=C(CCCCC(=O)N/N=C/c1cc[n+]([O-])cc1)NO`, the cytotoxicity call is “inactive”. For `CN1C(=O)c2cc(NC(=O)c3ccc(C(F)(F)F)cc3)ccc2OC[C@@H]2O[C@@H](CC(=O)NC3Cc4ccccc4C3)CC[C@@H]21`, the cytotoxicity call is “inactive”. Turning to `C[C@H](CO)N1C[C@H](C)[C@@H](CN(C)Cc2ccccc2)OCCCC[C@H](C)Oc2ccc(NC(=O)Nc3ccc4c(c3)OCO4)cc2C1=O`, the cytotoxicity call was “inactive”. As for `O=C1OCC=C[C@H]2O[C@@]34C=CCN(Cn5nnc6ccccc65)C(=O)[C@H]3N(CCO)C(=O)[C@@H]4[C@@H]12`, the entry is “inactive”. In the case of `Cc1nc2c(=O)n(C)c(=O)n(C)c2nc1Cl`, the cytotoxicity call was “active”. As for `COc1ccc(S(=O)(=O)Nc2ccc3c(c2)C(=O)N([C@@H](C)CO)C[C@H](C)[C@@H](CN(C)Cc2ccc(-c4ccccc4)cc2)O3)cc1`, the entry is “inactive”; as for `O=C(C[C@@H]1C[C@H]2c3cc(NC(=O)c4ccc5c(c4)OCO5)ccc3O[C@H]2[C@H](CO)O1)NCc1ccc(Oc2ccccc2)cc1`, “inactive”; as for `C[C@@H]1CCCCO[C@H](CN(C)CC2CC2)[C@H](C)CN([C@@H](C)CO)C(=O)c2cc(NC(=O)Nc3ccc(C(F)(F)F)cc3)ccc2O1`, “active”. As for `O=C(CCCCCCC(=O)N/N=C/c1cc(I)cc(I)c1O)NO`, the entry is “active”; as for `C[C@@H]1CN([C@@H](C)CO)C(=O)c2cccc(NC(=O)Nc3ccc(C(F)(F)F)cc3)c2O[C@@H]1CN(C)Cc1ccc(C(F)(F)F)cc1`, “active”. On to `C[C@@H]1CN([C@@H](C)CO)C(=O)Cc2cc(NC(=O)Nc3ccc(C(F)(F)F)cc3)ccc2O[C@@H]1CN(C)Cc1ccc(Oc2ccccc2)cc1`, for which the cytotoxicity call is “active”. As for `COc1ccc2c3c([nH]c2c1)[C@@H](CO)N(C[C@]13CCN(CC1)Cc1ccccc1OC)C(=O)Nc1ccc(cc1)F`, the entry is “inactive”. Take `Cn1c(=O)[nH]c2nnc(-c3ccccn3)nc2c1=O`: the cytotoxicity call is “inactive”. Take `C[C@@H]1CN([C@@H](C)CO)C(=O)c2cc(NC(=O)NC3CCCCC3)ccc2O[C@@H]1CN(C)Cc1ccc(-c2ccccc2)cc1`: the cytotoxicity call was “active”. Consider `C[C@H](CO)N1C[C@H](C)[C@@H](CN(C)Cc2ccc(Cl)c(Cl)c2)Oc2ccc(NC(=O)Nc3ccccc3)cc2C1=O`, for which the cytotoxicity call was “inactive”. For `C#CCN([C@H](/C=C/C1CC1)[C@@H](O)Cc1ccccc1)[C@@H](Cc1ccc(-n2cc(CCC(=O)NO)nn2)cc1)C(=O)OC`, the cytotoxicity call is “inactive”. As for `c1ccc(Nc2ncnc3sc(-c4ccccc4)cc23)cc1`, the entry is “inactive”; as for `C=CCC[C@@H](Cc1ccc(F)cc1)C(=O)OC[C@H](Cc1c[nH]c2ccccc12)NC(=O)[C@@H](CC=C)CC(=O)N[C@H](CO)Cc1ccccc1`, “inactive”; as for `NC(=O)c1c(Cl)ncc2c1NCC2`, “inactive”. As for `CC(C)N1C[C@H](C)[C@@H](CN(C)Cc2ccc(Oc3ccccc3)cc2)Oc2c(NC(=O)C3CCN(C)CC3)cccc2C1=O`, the cytotoxicity call is “inactive”. Under `Cc1noc(C)c1NC(=O)Nc1ccc2c(c1)CC(=O)N([C@@H](C)CO)C[C@H](C)[C@H](CN(C)S(=O)(=O)c1cn(C)cn1)O2` stands “inactive”; under `C[C@H]1CN([C@@H](C)CO)C(=O)Cc2cc(NC(=O)Nc3ccc(C(F)(F)F)cc3)ccc2O[C@@H]1CN(C)Cc1ccc(Oc2ccccc2)cc1`, “active”.

For the molecule `C[C@@H]1CN([C@@H](C)CO)C(=O)c2cc(NC(=O)CCC(F)(F)F)ccc2O[C@@H](C)CCCCO[C@@H]1CN(C)C(=O)C1CCCCC1`, the cytotoxicity call is “inactive”. Under `C[C@H]1CN([C@@H](C)CO)C(=O)c2ccccc2-c2ccccc2CO[C@@H]1CN(C)Cc1ccccc1C(F)(F)F` stands “active”. For `C[C@@H]1CCCCO[C@@H](CN(C)C(=O)Nc2ccccc2)[C@@H](C)CN([C@H](C)CO)C(=O)c2cc(NC(=O)c3ccccc3)ccc2O1`, the cytotoxicity call is “inactive”.

Regarding `C[C@H]1CN([C@@H](C)CO)C(=O)Cc2cc(NC(=O)Nc3cc(Cl)cc(Cl)c3)ccc2O[C@H]1CN(C)S(=O)(=O)c1ccc(Cl)cc1`, the cytotoxicity call is “active”. As for `COc1ccc2c3c([nH]c2c1)[C@@H](CO)N(C[C@]13CCN(CC1)CC1CCCC1)C(=O)Nc1cccc(c1)F`, the cytotoxicity call is “inactive”. Take `C[C@@H]1CN([C@H](C)CO)C(=O)c2cccc(NC(=O)c3nc4ccccc4s3)c2O[C@H]1CN(C)Cc1ccc(C(F)(F)F)cc1`: the cytotoxicity call was “active”. With `C=CCC[C@@H](Cc1ccc(F)cc1)C(=O)OC[C@H](Cc1c[nH]c2ccccc12)NC(=O)[C@@H](CC=C)CC(=O)N[C@@H](CO)Cc1ccccc1`, the cytotoxicity call was “inactive”. With `C[C@H](CO)N1C[C@H](C)[C@H](CN(C)Cc2ccc(Oc3ccccc3)cc2)Oc2ccc(NC(=O)Nc3ccccc3)cc2CC1=O`, the cytotoxicity call was “inactive”. Regarding `CCc1ccc(/C=C2\SC(=O)N(CCCCCCNC(=O)c3ccc(Nc4ccc([N+](=O)[O-])c5nonc45)cc3)C2=O)cc1`, the cytotoxicity call is “inactive”. Regarding `CCCCCCc1ccc(O)cc1O.Nc1c2ccccc2nc2ccccc12`, the cytotoxicity call is “inactive”. Under `O=C(N[C@H]1CC[C@@H](CCNS(=O)(=O)c2ccc(F)cc2)O[C@H]1CO)C1CC1` stands “inactive”; under `C[C@H](CO)N1C[C@H](C)[C@H](CN(C)C(=O)Nc2ccc(F)cc2)OCCCC[C@H](C)Oc2ccc(NC(=O)C3CCCCCC3)cc2C1=O`, “inactive”. For `C[C@@H]1CN([C@H](C)CO)C(=O)c2c(c3ccccc3n2C)-c2ccccc2CO[C@@H]1CN(C)Cc1ccc(F)cc1`, the cytotoxicity call is “inactive”.

As to `CCN1CCC[C@@H]1CN1CNC(=S)NC1`, the cytotoxicity call was “inactive”. As for `C[C@@H]1CN([C@H](C)CO)C(=O)c2cc(NC(=O)Nc3cccc4ccccc34)ccc2O[C@@H](C)CCCCO[C@@H]1CN(C)S(=O)(=O)c1ccc(F)cc1`, the cytotoxicity call is “inactive”. As for `COc1ccc(CN(C)C[C@H]2Oc3ccc(NS(C)(=O)=O)cc3C(=O)N([C@@H](C)CO)C[C@H]2C)cc1`, the entry is “inactive”; as for `C[C@H](CO)N1C[C@H](C)[C@@H](CN(C)C(=O)Nc2ccc(-c3ccccc3)cc2)OCc2ccccc2-c2ccccc2C1=O`, “inactive”. Consider `Cc1ccc(S(=O)(=O)N(C)C[C@H]2Oc3cc(C#Cc4ccncc4)ccc3S(=O)(=O)N([C@H](C)CO)C[C@@H]2C)cc1`, for which the cytotoxicity call was “inactive”. Under `COc1ccccc1C#Cc1ccc2c(c1)O[C@H](CN(C)Cc1ccncc1)[C@@H](C)CN([C@H](C)CO)S2(=O)=O` stands “inactive”; under `CC(C)NC(=O)Nc1cccc2c1O[C@H](CN(C)Cc1ccc(-c3ccccc3)cc1)[C@H](C)CN([C@@H](C)CO)C2=O`, “inactive”. As to `C[C@H](CO)N1C[C@H](C)[C@@H](CN(C)S(=O)(=O)c2cn(C)cn2)Oc2ccc(NS(=O)(=O)c3ccc(Cl)cc3)cc2CC1=O`, the cytotoxicity call was “inactive”. As for `Cc1ccc(S(=O)(=O)Nc2ccc3c(c2)C(=O)N([C@H](C)CO)C[C@@H](C)[C@H](CN(C)S(=O)(=O)c2ccc(Cl)cc2)OCCCC[C@@H](C)O3)cc1`, the entry is “inactive”; as for `COc1ccc2c3c(n(c2c1)C)[C@H](CO)N(C[C@]13CCN(CC1)C(=O)CN(C)C)S(=O)(=O)C`, “inactive”; as for `C[C@H](CO)N1C[C@H](C)[C@H](CN(C)C(=O)C2CCC2)Oc2cc(C#Cc3ccncc3)ccc2S1(=O)=O`, “inactive”. With `COc1cc2c(NC3CCN(C)CC3)nc(N3CCCN(C)CC3)nc2cc1OCCOCCN(C)C`, the cytotoxicity call is “inactive”. Regarding `C[C@H](CO)N1C[C@H](C)[C@H](CN(C)C(=O)C2CC2)Oc2ncc(-c3ccc(C(=O)N(C)C)cc3)cc2C1=O`, the cytotoxicity call is “inactive”. Under `Cc1noc(C)c1NC(=O)Nc1ccc2c(c1)CC(=O)N([C@@H](C)CO)C[C@H](C)[C@H](CN(C)S(=O)(=O)c1c(C)noc1C)O2` stands “inactive”; under `COc1ccc(NC(=O)Nc2ccc3c(c2)C(=O)N([C@H](C)CO)C[C@H](C)[C@@H](CN(C)C(=O)Nc2c(C)noc2C)OCCCC[C@@H](C)O3)cc1`, “inactive”. As for `COc1ccc(S(=O)(=O)Nc2ccc3c(c2)CC(=O)N([C@@H](C)CO)C[C@@H](C)[C@@H](CN(C)C(=O)Nc2c(C)noc2C)O3)cc1`, the entry is “inactive”; as for `C[C@H]1CN([C@@H](C)CO)C(=O)Cc2cc(NC(=O)Nc3ccc(C(F)(F)F)cc3)ccc2O[C@@H]1CN(C)Cc1ccncc1`, “inactive”.

Regarding `C[C@@H]1CN([C@H](C)CO)C(=O)c2cc(NC(=O)Nc3ccc(C(F)(F)F)cc3)ccc2O[C@@H](C)CCCCO[C@@H]1CN(C)Cc1ccccc1`, the cytotoxicity call is “active”. Regarding `Cc1noc(C)c1S(=O)(=O)Nc1ccc2c(c1)C(=O)N([C@H](C)CO)C[C@@H](C)[C@H](CN(C)S(=O)(=O)c1cn(C)cn1)O2`, the cytotoxicity call was “inactive”.

Turning to `C[C@H]1CCCCO[C@@H](CN(C)CC2CCCCC2)[C@@H](C)CN([C@@H](C)CO)C(=O)c2cc(NC(=O)Nc3ccc(C(F)(F)F)cc3)ccc2O1`, the cytotoxicity call is “active”. As for `COc1ccc(S(=O)(=O)N(C)C[C@@H]2Oc3ccc(N(C)C)cc3CC(=O)N([C@H](C)CO)C[C@@H]2C)cc1`, the entry is “active”; as for `C[C@@H]1CN([C@H](C)CO)S(=O)(=O)c2ccc(C3=CCCC3)cc2O[C@H]1CN(C)S(=O)(=O)c1ccc(F)cc1`, “inactive”; as for `O=C(C[C@H]1C[C@H]2c3cc(NS(=O)(=O)c4ccccc4)ccc3O[C@H]2[C@H](CO)O1)NCC(F)(F)F`, “inactive”.
